Molecular target: T1, Serine/threonine-protein kinase DCLK2 (Homo sapiens) (UniProt Q8N568)
T1 sequence (whole entry): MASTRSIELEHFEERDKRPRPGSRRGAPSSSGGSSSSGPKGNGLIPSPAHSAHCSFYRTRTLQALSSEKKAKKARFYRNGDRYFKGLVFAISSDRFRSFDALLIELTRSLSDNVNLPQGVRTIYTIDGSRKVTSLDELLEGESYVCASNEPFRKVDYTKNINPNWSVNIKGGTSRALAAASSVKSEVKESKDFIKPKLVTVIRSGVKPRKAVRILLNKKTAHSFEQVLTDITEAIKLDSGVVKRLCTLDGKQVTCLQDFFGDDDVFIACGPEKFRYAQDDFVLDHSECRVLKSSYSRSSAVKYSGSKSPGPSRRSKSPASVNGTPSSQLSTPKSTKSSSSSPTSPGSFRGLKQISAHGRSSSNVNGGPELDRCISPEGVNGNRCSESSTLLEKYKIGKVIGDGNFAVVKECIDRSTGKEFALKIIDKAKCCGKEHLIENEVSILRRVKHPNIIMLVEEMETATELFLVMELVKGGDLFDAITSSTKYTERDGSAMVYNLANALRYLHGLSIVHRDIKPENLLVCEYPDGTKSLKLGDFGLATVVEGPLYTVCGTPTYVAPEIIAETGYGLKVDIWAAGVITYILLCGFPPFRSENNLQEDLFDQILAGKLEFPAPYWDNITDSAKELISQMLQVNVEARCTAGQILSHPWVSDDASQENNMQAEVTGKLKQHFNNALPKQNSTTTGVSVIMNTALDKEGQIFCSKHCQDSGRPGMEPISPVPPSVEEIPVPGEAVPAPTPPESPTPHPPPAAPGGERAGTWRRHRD
Conditions: at 10 µM

First: CC(C)[C@H](CO)Nc1nc(Nc2cccc(Cl)c2)c2ncn(C(C)C)c2n1
Second: CCn1cnc2c(Nc3cccc(Cl)c3)nc(N[C@@H]3CCCC[C@@H]3N)nc21
The residual activity of the first is higher: 139% for the first, 67% for the second.

First: COC(=O)[C@@]1(O)C[C@H]2O[C@]1(C)n1c3ccccc3c3c4c(c5c6ccccc6n2c5c31)C(=O)NC4
Second: O=c1[nH]c2ccccc2n1C1CCN(Cc2ccc(-c3nc4cc5[nH]cnc5cc4nc3-c3ccccc3)cc2)CC1
The residual activity of the first is lower: 41% for the first, 98% for the second.

Going from `C[S+]([O-])c1ccc(-c2nc(-c3ccc(F)cc3)c(-c3ccncc3)[nH]2)cc1` (stereo not drawn) to `c1cc(-c2cnn3cc(-c4ccc(OCCN5CCCCC5)cc4)cnc23)ccn1`, the residual activity falls from 111% to 76%.

Compared with `COc1cc2ncnc(Nc3ccc(OCc4ccccc4)cc3)c2cc1OC`, `COc1ccc2c(c[n+](C)c3c4cc5c(cc4ccc23)OCO5)c1OC` is lower in residual activity: 112% for the first, 90% for the second.

Going from `O=[N+]([O-])/C=C/c1ccc2c(c1)OCO2` to `O=C1Nc2ccc3ncsc3c2/C1=C/c1c[nH]cn1`, the residual activity falls from 68% to 17%.

Molecular target: T2, Discoidin domain-containing receptor 2 (Homo sapiens) (UniProt Q16832)
T2 sequence (whole entry): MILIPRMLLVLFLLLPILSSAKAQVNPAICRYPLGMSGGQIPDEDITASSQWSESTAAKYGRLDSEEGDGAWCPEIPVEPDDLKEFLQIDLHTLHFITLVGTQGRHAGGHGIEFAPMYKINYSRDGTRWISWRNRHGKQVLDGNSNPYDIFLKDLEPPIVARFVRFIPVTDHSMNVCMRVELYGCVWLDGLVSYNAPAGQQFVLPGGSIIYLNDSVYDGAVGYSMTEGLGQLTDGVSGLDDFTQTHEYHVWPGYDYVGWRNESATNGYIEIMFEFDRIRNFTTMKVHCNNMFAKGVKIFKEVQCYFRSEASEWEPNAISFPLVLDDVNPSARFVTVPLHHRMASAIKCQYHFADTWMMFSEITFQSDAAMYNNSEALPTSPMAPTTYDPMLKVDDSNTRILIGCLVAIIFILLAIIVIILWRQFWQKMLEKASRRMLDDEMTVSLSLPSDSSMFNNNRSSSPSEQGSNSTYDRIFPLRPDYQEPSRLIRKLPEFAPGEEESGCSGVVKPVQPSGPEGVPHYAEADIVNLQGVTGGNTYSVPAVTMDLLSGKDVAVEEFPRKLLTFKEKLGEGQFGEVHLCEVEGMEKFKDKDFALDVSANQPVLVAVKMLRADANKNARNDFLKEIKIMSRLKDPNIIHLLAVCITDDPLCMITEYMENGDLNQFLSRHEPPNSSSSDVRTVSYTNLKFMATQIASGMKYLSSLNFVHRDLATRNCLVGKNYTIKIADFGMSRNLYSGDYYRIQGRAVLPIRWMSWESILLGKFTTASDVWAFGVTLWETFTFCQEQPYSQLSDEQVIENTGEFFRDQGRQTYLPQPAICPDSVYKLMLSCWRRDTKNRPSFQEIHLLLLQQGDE
Conditions: at 1 µM

Compared with `CC(C)[C@H](CO)Nc1nc(Nc2cccc(Cl)c2)c2ncn(C(C)C)c2n1`, `COc1cc2ncnc(Nc3ccc(OCc4ccccc4)cc3)c2cc1OC` is higher in residual activity: 91% for the first, 108% for the second.

First: COC(=O)[C@@]1(O)C[C@H]2O[C@]1(C)n1c3ccccc3c3c4c(c5c6ccccc6n2c5c31)C(=O)NC4
Second: O=C1NC(=O)c2c1c1c3ccccc3n3c1c1c2c2ccccc2n1C1CCC3O1
The residual activity of the first is lower: 56% for the first, 77% for the second.

First: C[S+]([O-])c1ccc(-c2nc(-c3ccc(F)cc3)c(-c3ccncc3)[nH]2)cc1 (stereo not drawn)
Second: O=c1[nH]c2ccccc2n1C1CCN(Cc2ccc(-c3nc4cc5[nH]cnc5cc4nc3-c3ccccc3)cc2)CC1
The residual activity of the first is lower: 94% for the first, 109% for the second.

`N/C(=N\[N+](=O)[O-])N/N=C\c1ccc(-c2cccc([N+](=O)[O-])c2)o1` and `O=[N+]([O-])/C=C/c1ccc2c(c1)OCO2` are the same in residual activity: 100% for the first, 100% for the second.

First: COc1cc(OC)c(/C=C2\C(=O)Nc3ccccc32)c(OC)c1
Second: O=C1Nc2ccc3ncsc3c2/C1=C/c1c[nH]cn1
The residual activity of the first is lower: 97% for the first, 113% for the second.

For `CC(C)(C)c1cc(C=C(C#N)C#N)cc(Br)c1O`, the residual activity was 115%.

Molecular target: T2, Discoidin domain-containing receptor 2 (Homo sapiens)
Conditions: at 10 µM

First: CC(C)[C@H](CO)Nc1nc(Nc2cccc(Cl)c2)c2ncn(C(C)C)c2n1
Second: CCn1cnc2c(Nc3cccc(Cl)c3)nc(N[C@@H]3CCCC[C@@H]3N)nc21
The residual activity of the first is higher: 92% for the first, 78% for the second.

Compared with `COC(=O)[C@@]1(O)C[C@H]2O[C@]1(C)n1c3ccccc3c3c4c(c5c6ccccc6n2c5c31)C(=O)NC4`, `O=C1NC(=O)c2c1c1c3ccccc3n3c1c1c2c2ccccc2n1C1CCC3O1` is higher in residual activity: 17% for the first, 81% for the second.

Compared with `C[S+]([O-])c1ccc(-c2nc(-c3ccc(F)cc3)c(-c3ccncc3)[nH]2)cc1` (stereo not drawn), `c1cc(-c2cnn3cc(-c4ccc(OCCN5CCCCC5)cc4)cnc23)ccn1` is higher in residual activity: 46% for the first, 69% for the second.

Compared with `N/C(=N\[N+](=O)[O-])N/N=C\c1ccc(-c2cccc([N+](=O)[O-])c2)o1`, `O=[N+]([O-])/C=C/c1ccc2c(c1)OCO2` is lower in residual activity: 99% for the first, 97% for the second.

Going from `COc1cc2ncnc(Nc3ccc(OCc4ccccc4)cc3)c2cc1OC` to `COc1cc(OC)c(/C=C2\C(=O)Nc3ccccc32)c(OC)c1`, the residual activity falls from 93% to 90%.

First: O=C1Nc2ccc3ncsc3c2/C1=C/c1c[nH]cn1
Second: O=c1[nH]c2ccccc2n1C1CCN(Cc2ccc(-c3nc4cc5[nH]cnc5cc4nc3-c3ccccc3)cc2)CC1
The residual activity of the first is lower: 82% for the first, 85% for the second.

From ChEMBL document CHEMBL2218924, “A broad activity screen in support of a chemogenomic map for kinase signalling research and drug discovery” (Biochem J, 2013)
